Mot1-301 SUMO – SUMOylation pathway inhibition by Mot1-301 growth rescue. actives 1% (n = 320,000). AID 2716. growth rescue, % at 18.8 µM. S. cerevisiae Mot1-301 growth rescue, ATP luminescence, 38.5C; percent above DMSO median, 100 means doubled;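 active means every valid replicate shows activation above 250% relative to neutral control wells; inactive means the rest, any valid replicate at or below 250%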
FAS-TE inh – blocks the thioesterase domain of human fatty acid synthase | P49327 | recombinant FAS-TE, OMFH fluorogenic substrate, fluorescence endpoint | inhibition, % at 15 µM | actives 0.67% (n = 360,000) | AID 602261;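 active means compounds whose normalised, plate-corrected inhibition of enzyme fluorescence in the single-dose primary screen is 50% or more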
Target sequence (P49327 whole entry, looked up, the tested form may be a part): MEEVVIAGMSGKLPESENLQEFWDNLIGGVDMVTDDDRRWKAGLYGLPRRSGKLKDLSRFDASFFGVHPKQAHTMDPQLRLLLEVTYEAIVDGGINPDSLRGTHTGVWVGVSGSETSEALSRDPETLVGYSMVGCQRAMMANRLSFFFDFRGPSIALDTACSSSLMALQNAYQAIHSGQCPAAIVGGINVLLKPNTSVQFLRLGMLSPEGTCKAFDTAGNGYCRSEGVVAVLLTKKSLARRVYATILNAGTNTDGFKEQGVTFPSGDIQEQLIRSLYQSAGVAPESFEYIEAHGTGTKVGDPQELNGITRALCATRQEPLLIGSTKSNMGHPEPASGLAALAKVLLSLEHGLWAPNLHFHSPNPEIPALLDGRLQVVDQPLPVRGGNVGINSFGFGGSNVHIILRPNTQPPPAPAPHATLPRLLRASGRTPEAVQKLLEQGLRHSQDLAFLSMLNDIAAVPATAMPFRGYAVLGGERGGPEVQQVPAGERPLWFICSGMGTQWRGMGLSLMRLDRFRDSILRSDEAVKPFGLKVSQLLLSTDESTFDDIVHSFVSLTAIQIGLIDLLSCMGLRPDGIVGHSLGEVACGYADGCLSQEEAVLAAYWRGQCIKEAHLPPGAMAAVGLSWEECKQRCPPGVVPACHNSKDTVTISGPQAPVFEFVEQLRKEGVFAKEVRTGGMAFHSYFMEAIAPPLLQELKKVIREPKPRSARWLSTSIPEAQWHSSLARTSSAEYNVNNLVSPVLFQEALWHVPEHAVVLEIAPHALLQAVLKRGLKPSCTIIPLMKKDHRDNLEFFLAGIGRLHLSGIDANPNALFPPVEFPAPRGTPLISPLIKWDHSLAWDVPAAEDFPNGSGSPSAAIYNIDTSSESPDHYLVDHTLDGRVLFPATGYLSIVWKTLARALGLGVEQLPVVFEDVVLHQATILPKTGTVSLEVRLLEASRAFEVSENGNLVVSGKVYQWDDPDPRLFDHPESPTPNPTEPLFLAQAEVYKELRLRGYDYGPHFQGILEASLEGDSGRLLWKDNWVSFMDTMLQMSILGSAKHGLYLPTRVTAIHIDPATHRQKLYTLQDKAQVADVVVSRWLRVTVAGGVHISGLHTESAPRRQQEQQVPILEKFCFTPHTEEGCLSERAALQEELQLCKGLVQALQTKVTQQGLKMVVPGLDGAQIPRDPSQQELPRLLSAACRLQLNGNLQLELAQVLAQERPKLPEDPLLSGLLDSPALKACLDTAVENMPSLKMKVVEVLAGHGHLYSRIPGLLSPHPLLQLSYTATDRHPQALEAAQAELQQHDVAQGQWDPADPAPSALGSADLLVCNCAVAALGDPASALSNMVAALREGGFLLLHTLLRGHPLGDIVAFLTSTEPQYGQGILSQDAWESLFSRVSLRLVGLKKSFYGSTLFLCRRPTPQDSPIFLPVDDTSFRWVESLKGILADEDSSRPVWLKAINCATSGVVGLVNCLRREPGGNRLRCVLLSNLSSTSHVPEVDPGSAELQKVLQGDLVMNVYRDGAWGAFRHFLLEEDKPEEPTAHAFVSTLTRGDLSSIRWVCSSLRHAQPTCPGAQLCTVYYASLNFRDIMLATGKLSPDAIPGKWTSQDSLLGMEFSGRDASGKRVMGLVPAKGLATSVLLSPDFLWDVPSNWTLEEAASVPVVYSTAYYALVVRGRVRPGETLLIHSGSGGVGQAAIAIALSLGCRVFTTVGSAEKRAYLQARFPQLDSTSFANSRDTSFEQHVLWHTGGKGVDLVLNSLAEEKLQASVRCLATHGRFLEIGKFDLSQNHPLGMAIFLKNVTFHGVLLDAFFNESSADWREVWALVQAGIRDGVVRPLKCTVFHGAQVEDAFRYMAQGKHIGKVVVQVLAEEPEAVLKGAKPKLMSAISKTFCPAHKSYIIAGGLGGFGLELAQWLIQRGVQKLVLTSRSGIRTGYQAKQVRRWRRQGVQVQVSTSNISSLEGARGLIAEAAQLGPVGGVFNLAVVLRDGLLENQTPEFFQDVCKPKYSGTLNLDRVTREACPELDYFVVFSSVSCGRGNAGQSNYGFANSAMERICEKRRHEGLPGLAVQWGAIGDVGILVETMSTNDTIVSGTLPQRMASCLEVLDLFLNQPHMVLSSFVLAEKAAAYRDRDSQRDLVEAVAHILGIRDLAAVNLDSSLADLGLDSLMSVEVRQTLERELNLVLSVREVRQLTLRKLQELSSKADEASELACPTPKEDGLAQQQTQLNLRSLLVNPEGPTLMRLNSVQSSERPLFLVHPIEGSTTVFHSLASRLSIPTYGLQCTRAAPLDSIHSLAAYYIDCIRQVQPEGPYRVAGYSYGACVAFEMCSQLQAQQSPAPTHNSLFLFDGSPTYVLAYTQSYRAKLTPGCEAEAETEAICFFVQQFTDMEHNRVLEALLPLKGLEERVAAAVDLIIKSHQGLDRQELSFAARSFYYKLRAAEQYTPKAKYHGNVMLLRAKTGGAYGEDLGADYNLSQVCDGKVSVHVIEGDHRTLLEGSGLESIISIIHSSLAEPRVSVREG
NadD block – NadD (S. aureus) enzyme inhibition | inhibition, % at 20 µM | actives 0.78% (n = 360,000) | AID 602399 | purified NadD enzyme, colorimetric absorbance read-out; in the data active means inhibition above about 26%
Calb FLC – C. albicans growth modulation with fluconazole. AID 1979. growth inhibition, % (no concentration beside the values). actives 0.57% (n = 300,000). C. albicans CaCi-2 (fluconazole-resistant clinical isolate) + fluconazole, Alamar Blue growth, 48 h;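 active means growth inhibition above about 58% in most replicates, limit read from the data, passing the limit was not always enough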;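 further: all wells also contain fluconazole at 8 µg/ml as a sub-toxic cotreatment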
ATG4B inh – ATG4B (human) cysteine protease inhibition. AID 504462. inhibition, % at 8.33 µM. Q9Y4P1. actives 0.51% (n = 340,000). ATG4B cleavage of LC3-PLA2, NBD-HPC fluorescence, 1 h; in the data active means inhibition above about 40%
FAS-TE inh conf – FAS thioesterase (human) inhibition, confirmation | inhibition, % at 15 µM | shares compounds with FAS-TE inh | recombinant FAS-TE, OMFH fluorogenic substrate, fluorescence | actives 45% (n = 2,300);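 active means compounds inhibiting the enzyme by at least 50% at 15 µM in any one of the replicates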
A number is an active result; i = inactive; nt = no result given. An excerpt weighted towards active compounds, which were near 3.1% of everything screened.

SMILES	Mot1-301 SUMO	FAS-TE inh	NadD block	Calb FLC	ATG4B inh	FAS-TE inh conf
COc1ccc2c(c1)C(=O)N1[C@H]3c4cc(C)ccc4OC[C@@H]3[C@H](c3ccccc3)[C@]1(C)C(=O)N2	i	73	i	nt	i	i
O=C(NCCCc1ccccc1)c1cc([N+](=O)[O-])ccc1Cl	i	83.8	i	i	i	89.8
Cc1c(Br)c([N+](=O)[O-])nn1CC(=O)Nc1ccc(C(C)C)cc1	i	73	i	i	i	59
CCC1(c2ccc(Cl)cc2)NC(=O)N(CC(=O)NC2CCCC(C)C2C)C1=O (stereo not given)	nt	i	i	nt	i	nt
CCC(C)c1ccc2oc(-c3ccc(NC(=O)Cn4cnc5c(=O)n(C)c(=O)n(C)c54)cc3)nc2c1 (stereo not given)	i	73	i	i	i	i
C[C@@H]1CN([C@H](C)CO)S(=O)(=O)c2ccc(C#Cc3ccccc3F)cc2O[C@@H]1CN(C)C(=O)Cc1ccccc1	nt	70	i	nt	nt	41
Cc1ccc(NCCCn2cnc3c(OCc4ccccc4)ncnc32)cc1C	nt	i	i	nt	i	nt
COc1ccc(C(=O)NC(=S)Nc2ccc(CN3CCOCC3)cc2)cc1Cl	i	i	i	nt	i	nt
CC(Cc1ccccc1)NC(=O)c1cc([N+](=O)[O-])ccc1Cl (stereo not given)	i	57.9	i	i	i	69.8
COc1ccc(C2=NN(C(=O)c3ccccc3)C(c3cccc([N+](=O)[O-])c3)C2)cc1 (stereo not given)	i	75	i	i	i	i
Cc1ccc(NC(=O)CCN2C(=O)NC3(CCCC3)C2=O)cc1S(=O)(=O)N1CCOCC1	i	i	i	nt	i	nt
COc1ccc(Nc2nc3cc(C)ccc3cc2C#N)cc1	i	i	i	i	i	nt
CC(=O)c1cccc(-c2ccnc3c2CC(C(=O)Nc2ccc(C(C)C)cc2)O3)c1 (stereo not given)	nt	55	i	nt	nt	59
Cc1ccc(CNC(=O)C(C(=O)NCc2ccc(C)o2)c2ncc(C(F)(F)F)cc2Cl)o1	nt	62	i	i	i	i
COc1ccc2c(c1)[C@H]1[C@H](CO2)[C@H](c2ccccc2)[C@]2(C)C(=O)Nc3ccc(Cl)cc3C(=O)N12	nt	86	i	nt	i	i
N=c1c(S(=O)(=O)c2ccc(Cl)cc2)cc2c(=O)n3ccccc3nc2n1C1CCCC1	i	65	i	i	i	i
Cc1cc(N2CCN(C(c3ccccc3)c3ccc(Cl)cc3)CC2)n2ncnc2n1 (stereo not given)	i	58	i	i	i	i
CC(=O)Nc1ccc(NC(=O)c2ccccc2CCc2ccccc2)cc1	i	i	i	i	i	nt
O=C(CSc1nc2c(c(=O)n1-c1ccc(Br)cc1)SCC2)NCc1ccco1	i	i	i	i	i	nt
CCOC(=O)c1sc(NC(=O)CSc2nc3c(cc2C#N)CCCCC3)c(C#N)c1C	i	i	i	i	i	nt
Cc1ccc(S(=O)(=O)N2CCN(Cc3ccccc3)CC2)c(C)c1N(C)S(=O)(=O)c1ccccc1	i	52	i	i	i	i
C[C@@]12C(=O)Nc3ccc(Cl)cc3C(=O)N1[C@H]1c3cc(Cl)ccc3OC[C@@H]1[C@@H]2c1ccccc1	i	77	i	nt	i	i
Cc1ccccc1C(=O)NC(CC(C)C)C(=O)NN1C(=O)c2ccccc2C1=O (stereo not given)	i	i	i	i	i	nt
COc1ccc(NC(=O)Nc2cccc3c2O[C@H](CN(C)C(=O)NC2CCCCC2)[C@@H](C)CN([C@H](C)CO)C3=O)cc1	i	78	i	nt	i	71
COc1ccc([C@@H]2[C@@H]3C(=O)N(C(C)(C)C)C(=O)[C@@H]3[C@]3(Cc4ccc(Cl)cc4)C(=O)N(c4cccc(F)c4)C(=O)N23)cc1	i	72	i	nt	i	i
SMILES	Mot1-301 SUMO	FAS-TE inh	NadD block	Calb FLC	ATG4B inh	FAS-TE inh conf
Cc1ccc(S(=O)(=O)N2[C@H](c3ccccc3)CC(=O)[C@@H]3CN(S(=O)(=O)c4ccccc4)[C@H](c4ccccc4)C[C@@H]32)cc1	nt	83	i	nt	nt	i
Cc1ccc(NC(=O)CCS(=O)(=O)c2cccc3nonc23)cc1	i	i	i	i	i	nt
CCOC(=O)C(C(=O)NCc1ccc(C)cc1)c1ncc(C(F)(F)F)cc1Cl (stereo not given)	i	i	i	i	i	nt
CCN1C(=O)[C@H]2[C@@H](c3ccc(-c4cccc(Cl)c4)c(OC)c3)N[C@@](CC(C)C)(C(=O)OC)[C@H]2C1=O	i	i	i	i	i	nt
Cc1cc(C)c(-c2cc(C(=O)Nc3cc(C)ccc3C)[nH]n2)c(O)c1	i	i	i	i	i	nt
Cc1ccc(O)c(NC(=O)c2cc([N+](=O)[O-])ccc2Cl)c1	i	53.8	i	i	i	59.9

Screening data as filed in PubChem BioAssay.
